Values joined by “and” are separate entries in the source; they are usually repeats but may differ in a detail not shown here. Equal values may be shown once. Results filed as inconclusive are left out. Active and inactive are the calls of the source. Calls come from the whole dose curve.
experiment: Primary qHTS to identify inhibitors of SARS-CoV-2 cell entry (AID 1645846); details: SARS-CoV-2 pseudovirus cell entry assay, luminescence; activity change, negative = inhibition: at 57.1 µM (top of the series) unless noted; series mostly up to 57.1 µM; note: nearly all actives have a fitted effect of over 45% in size
Source text: Assay Provider: Wei Zheng, Ph.D.
National Center for Advancing Translational Sciences, National Institute of Health, Rockville, MD.
SARS-CoV-2 spike protein, within the viral envelope, mediates viral attachment and infection of host cells. The SARS-CoV-2 spike protein specifically binds to the host receptor ACE2 (Angiotensin-converting enzyme 2). This interaction promotes endocytosis of the viral particle, additional events lead to viral-host cell membrane fusion and release of the viral contents, allowing viral replication.
While SARS-CoV-2 requires BSL-3 facilities for live virus work, pseudotyped partices (PP) that incorporate SARS-CoV-2 spike proteins without replication elements could facilitate studies on viral entry mechanisms in a BSL-2 setting. This PP cell entry assay could also enable screening of small molecule compound libraries in BSL-2 setting to identify inhibitors of SARS-CoV-2 cell entry.
PROTOCOL TABLE (format as described by Inglese J, Shamu CE and Guy RK. 2007)
SEQUENCE No. (e.g., 1, 2, 3, etc.); […] (e.g., Cells, Incubation, Reagent, etc.); VALUE and DESCRIPTION.
1. Cells. Seed 1500 HEK293-ACE2 cells (Expi293F with stable expression of human ACE2) in 2 uL/well media (DMEM, 10% FBS, 1x L-glutamine, 1x Pen/Strep, 1 ug/ml puromycin) in white 1536-well assay plates (Greiner #782073).
2. Incubation. Incubate at 37C with 5% CO2 overnight (~16 h).
3. Compounds. Dispense 23 nL/well compounds in DMSO via pin transfer.
4. Incubation. Incubate for 1 hr at 37C 5% CO2.
5. Reagent. Dispense 2 uL/well of SARS-CoV-2-S pseudotyped particles. [a] PPs are produced with murine leukemia virus pseudotyping. [b] SARS-CoV-2-S is Wuhan-Hu-1 sequence (BEI #NR-52420) with C-terminal 19 amino acid truncation.
6. Centrifuge. […]
7. Incubation. Incubate at for 48 hr at 37C 5% CO2
8. Centrifuge. Remove supernatant with gentle centrifugation using a Blue Washer (BlueCat Bio).
9. Reagent. Dispense 4 uL/well of Bright-Glo Luciferase detection reagent (Promega #E2620).
10. Incubation. Incubate for 5 min at room temperature.
11. Detection. Read luminescence signal (Viewlux plate reader, PerkinElmer). Data was normalized with wells containing SARS-CoV-2-S PP as 100%, and wells containing bald PP (no fusion protein) as 0%.
Potency is the fitted concentration of half-maximal effect.

| Compound | outcome | activity change, negative = inhibition | Potency |
| --- | --- | --- | --- |
| Cc1cccn2c(=O)c(-c3nnn[nH]3)cnc12 | inactive [at 27.1 µM] | – | – |
| CCOC(=O)CC(SP(=S)(OC)OC)C(=O)OCC (stereo not given) | – | 2.11% | – |
| CC(=O)N(CC(O)CO)c1c(I)c(C(=O)NCC(O)CO)c(I)c(C(=O)NCC(O)CO)c1I (stereo not given) | inactive | – | – |
| COc1c(N2C[C@@H]3CCCN[C@@H]3C2)c(F)cc2c(=O)c(C(=O)O)cn(C3CC3)c12 | – | -24.8% | – |
| O=C(NC(Cc1cc(=O)[nH]c2ccccc12)C(=O)O)c1ccc(Cl)cc1 (stereo not given) | inactive | 1.86% | – |
| CNNCc1ccc(C(=O)NC(C)C)cc1 | inactive | 3.71% | – |
| Cc1ccccc1N1CCN(CCc2nnc3n2CCCC3)CC1 | inactive | – | – |
| CC(=O)O[C@@H]1CC2C3CCc4cc(OC(=O)c5ccccc5)ccc4C3CCC2(C)[C@H]1OC(C)=O (stereo not given in full) | – | 4.28% | – |
| NS(=O)(=O)c1cc2c(cc1C(F)(F)F)NC(Cc1ccccc1)NS2(=O)=O (stereo not given) | inactive | – | – |
| O=C(Oc1ccccc1)c1ccccc1O | inactive | – | – |
| NS(=O)(=O)c1cc(-c2nn[nH]n2)c(NCc2cccs2)cc1Cl | – | -3.88% | – |
| CCOc1cc(CC(=O)N[C@@H](CC(C)C)c2ccccc2N2CCCCC2)ccc1C(=O)O | – | -13.4% | – |
| Cc1cc(C)c(NC(=O)CN(CC(=O)O)CC(=O)O)c(C)c1Br | – | -26.2% | – |
| CCOC(=O)C1=C[C@@H](OC(CC)CC)[C@H](NC(C)=O)[C@@H](N)C1 | inactive | -2% | – |
| O=C(O)Cc1cccc2ccccc12 | inactive | – | – |
| CC(=O)CC(c1ccccc1)c1c(O)c2ccccc2oc1=O (stereo not given) | inactive | 0.432% | – |

| Compound | outcome | activity change, negative = inhibition | Potency |
| --- | --- | --- | --- |
| C[C@]12CCC(=O)C=C1CC[C@@H]1[C@@H]2[C@@H](O)C[C@@]2(C)[C@H]1CC[C@]2(O)C(=O)COC(=O)CCC(=O)O | inactive | – | – |
| CC(C)NCC(O)c1ccc(NS(C)(=O)=O)cc1 (stereo not given) | – | -13.1% and -25% | – |
| CC(=O)OC(C)OC(=O)C(C)c1ccc(-c2ccccc2)c(F)c1 (stereo not given) | – | -21.2% | – |
| CCN1C(=O)NC(c2ccccc2)C1=O (stereo not given) | – | -1.94% | – |
| CCc1cc(C(N)=S)ccn1 | inactive | -20.7% | – |
| COc1ccc2[nH]cc(CCNC(C)=O)c2c1 | inactive | -6.18% | – |
| COC(=O)[C@@H]1[C@H]2C[C@H]3c4[nH]c5ccccc5c4CCN3C[C@@H]2CC[C@@H]1O | inactive | -32.5% | – |
| O=C(N[C@H](CO)[C@H](O)c1ccc([N+](=O)[O-])cc1)C(Cl)Cl | – | 2.2% | – |
| CCCCCCCCCCC[C@@H](C[C@@H]1OC(=O)[C@H]1CCCCCC)OC(=O)[C@H](CC(C)C)NC=O | – | 0.353% | – |
| C[C@]12C=CC(=O)C=C1CC[C@@H]1[C@@H]2C(=O)C[C@@]2(C)[C@H]1CC[C@]2(O)C(=O)CO | inactive | -11.4% | – |
| O=C(O)c1ccccc1Nc1cccc(C(F)(F)F)c1 | inactive | – | – |
| C[C@]12CC[C@H]3[C@@H](CCC4=CC(=O)CC[C@@H]43)[C@@H]1CC[C@@H]2OC(=O)CCc1ccco1 | inactive | – | – |
| NS(=O)(=O)c1ccc(Cl)c(S(N)(=O)=O)c1 | inactive | – | – |
| NCc1ccc(S(N)(=O)=O)cc1 | inactive | – | – |
| CC12CCC(CC1)C(C)(C)O2 | inactive | – | – |
| COc1cc(NS(C)(=O)=O)ccc1Nc1c2ccccc2nc2ccccc12 | – | – | 1 µM (active) and 708 nM (active) |
